# From PubChem BioAssay (EPA / NIEHS)
# Active and inactive are the calls of the source. Rule for the calls: active = hit-call score of the fitted dose curve at least 0.9, where 1 is the maximum; inactive = score below 0.9.
# Read-out: Cyclin D2 (CCND2), CCND2 (gene 894)
# Assay: LTEA_HepaRG_CCND2: Life Technologies and Expression Analysis (LTEA) Assay for Cyclin D2 (CCND2) using HepaRG (AID 2283449);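 note: CCND2 transcript measured by TaqMan qRT-PCR and normalised to three housekeeping genes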
# Settings: mRNA level, 48 h; actives raise or lower the signal
# Method: LTEA_HepaRG is a cell based, multiplexed-readout assay that uses HepaRG, a human liver cell line, with measurements taken at 48 hours after chemical dosing on a 96-well plate.LTEA_HepaRG_CCND2 is one of 102 assay component(s) measured in the LTEA HepaRG cell culture assay. It is a marker of Cell proliferation, survival, death.Data from the assay component LTEA_HepaRG_CCND2 was analyzed into 1 endpoint. This assay endpoint, LTEA_HepaRG_CCND2, was analyzed with bidirectional fitting relative to DMSO as the negative control and baseline of activity. Using a type of inducible reporter, measures of mRNA induction for gain or loss-of-signal activity can be used to understand regulation of transcription factor activity. To generalize the intended target to other relatable targets, this assay endpoint is annotated to the cell cycle intended target family, where the subfamily is Cell proliferation, survival, death.
# A total of 1060 chemcials from the ToxCast library were tested in eight-point concentration-response experiments. Cell culture and cytotoxicity assays were conducted at Thermo Fisher Scientific's Custom Services facility (Madison, WI). A single lot of human HepaRG cells (Thermo Fisher Scientific, Frederick, MD) was used for the cell culture experiments. 96-well format collagen type I coated plates of human HepaRG cells were prepared using established methods. Briefly, cryopreserved HepaRG cells were thawed, plated at a density of approximately 100,000 cells/well in HepaRG Thaw, Plate, and General Purpose media (HPRG770, Thermo Fisher Scientific), and incubated for 48 hours. 0.5% DMSO was selected as vehicle control to balance the requisite need of DMSO in HepaRG cultures to maintain differentiation (for example, baseline metabolism, proportions of hepatocytes vs. cholangiocytes), while enabling further hepatic receptor pathway activation (for example, PXR and CAR) in response to chemical exposure. 48 hours after plating, the culture medium was replaced with HepaRG Serum-Free Incudtion Media. Cells were exposed to each test chemical in duplicate and maintained in CO2 incubators for another 48 hours. Chemical plates were thawed to room temperature and 200x concentrations of treatment groups were prepared. 8-point conentration-reponse curves were made with the highest exposure at 100 uM, followed by half-log dilutions, all in 0.5% DMSO. Each test plate contained variouse controls, induction positive controls (1mM phenobarbital), cytotoxicity positive controls ([…] aflatoxin B1), vehicle controls (0.5% DMSO), and total lysis controls (0.5% DMSO). Cell morphology images were taken using an Essen IncuCyte FLR automated microscope, with six 96-well plates imaged in about 24 minutes. Images were captured and exported and JPEG files. Spent culture media was transfered to black-well plates for the LDH assay, and remaining media was sorted at -80 C for later use. Cells were treated with RLT buffer and frozen until shipped for gene expression analysis. Total RNA was isolated from the cell suspension in 75 uL of Buffer RLT (Qiagen, Germantown, MD 20874) by Quintiles/Expression Analysis (Durham, NC) using a custom isolation procedure. Total RNA from each plate well was transferred to a preamplification plate. Fluidigm's 96.96 Dynamic ArrayTM (Fluidigm, Amsterdam, the Netherlands) technology was used for gene expression analyses by quantitative reverse transcription polymerase chain reaction (qRT-PCR, performed by Quintiles/Expression Analysis, Durham, NC)89. Standard TaqManTM Assays (Applied Biosystems/ThermoFisher Scientific, Foster City, CA) were used to assess the expression of 93 genes selected based on their selectivity and sensitivity to important hepatic receptors known to be modulated by environmental chemicals; importance in human hepatocyte functionality; and hepatotoxicity. […]
row,Structure (SMILES),outcome
1,COc1nn(CSP(=S)(OC)OC)c(=O)s1,inactive
2,CCCN(CCOc1c(Cl)cc(Cl)cc1Cl)C(=O)n1ccnc1,inactive
3,COP(=O)(OC)OC=C(Cl)Cl,inactive
4,O=C(NC(=O)c1c(F)cccc1F)Nc1ccc(OC(F)(F)C(F)OC(F)(F)F)c(Cl)c1 (stereo unspecified),inactive
5,CC(C)(C)C(O)C(Oc1ccc(Cl)cc1)n1cncn1 (stereo unspecified),inactive
6,CNC(=O)/C=C(\C)OP(=O)(OC)OC,inactive
7,CC(C)(C)C(O)/C(=C\c1ccc(Cl)cc1Cl)n1cncn1 (stereo unspecified),inactive
8,CC1(C)C(C=C(Cl)Cl)C1C(=O)OC(C#N)c1ccc(F)c(Oc2ccccc2)c1 (stereo unspecified),inactive
9,CCC(C)(C)C(=O)OC1=C(c2ccc(Cl)cc2Cl)C(=O)OC12CCCCC2,inactive
10,ClC1C(Cl)C(Cl)C(Cl)C(Cl)C1Cl (stereo unspecified),inactive
11,CN1CSC(=S)N(C)C1,inactive
12,Oc1ccc(Cl)cc1Cc1ccccc1,inactive
13,CC(C)N(C(=O)COc1nnc(C(F)(F)F)s1)c1ccc(F)cc1,inactive
14,CCC(C)(NC(=O)c1cc(Cl)c(C)c(Cl)c1)C(=O)CCl (stereo unspecified),inactive
15,OCCOc1ccccc1,inactive
16,Oc1cc(Cl)ccc1Oc1ccc(Cl)cc1Cl,inactive
17,O=C(O)CCCOc1ccc(Cl)cc1Cl,inactive
18,CNC(=O)CSP(=S)(OC)OC,inactive

row,Structure (SMILES),outcome
1,COP(=S)(OC)Oc1ccc([N+](=O)[O-])cc1,inactive
2,CCCN(CCC)c1c([N+](=O)[O-])cc(C(F)(F)F)cc1[N+](=O)[O-],inactive
3,O=[N+]([O-])/N=C1\NCCN1Cc1ccc(Cl)nc1,inactive
4,CCOC1Oc2ccc(OS(C)(=O)=O)cc2C1(C)C (stereo unspecified),inactive
5,CCOCN(C(=O)CCl)c1c(C)cccc1CC,inactive
6,COP(=S)(OC)Oc1ccc(SC)c(C)c1,inactive
7,N#CN,inactive
8,CCc1ccc(C(=O)NN(C(=O)c2cc(C)cc(C)c2)C(C)(C)C)cc1,inactive
9,CCC(C)Nc1c([N+](=O)[O-])cc(C(C)(C)C)cc1[N+](=O)[O-] (stereo unspecified),inactive
10,O=S(=O)(O)C(F)(F)C(F)(F)C(F)(F)C(F)(F)C(F)(F)C(F)(F)C(F)(F)C(F)(F)F,inactive
11,O=[N+]([O-])c1c(Cl)c(Cl)c(Cl)c(Cl)c1Cl,inactive
12,N#Cc1c(Cl)c(Cl)c(Cl)c(C#N)c1Cl,inactive
13,O=C(O)COc1ccc(Cl)cc1Cl,inactive
14,O=C1c2ccccc2C(=O)N1SC(Cl)(Cl)Cl,inactive
15,CNC(=O)Oc1cccc(N=CN(C)C)c1,inactive
16,CNC(=O)Oc1ccccc1OC(C)C,inactive
17,Cc1[nH]c(=O)n(C(C)(C)C)c(=O)c1Cl,inactive
18,O=C(O)C(F)(F)C(F)(F)C(F)(F)C(F)(F)C(F)(F)C(F)(F)C(F)(F)F,inactive
